Source: PubChem BioAssay
APE1 inh – inhibitors of human APE1 endonuclease. 350,000 tested, 0.35% active. Potency, µM (highest dose often 65.8 µM), usual class: inhibitors. P27695. recombinant APE1, TAMRA/BHQ-2 abasic DNA cleavage fluorescence; further: nearly all actives have a fitted effect of over 55% in size
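Enzyme (0.75 nM final) and test compound are incubated 15 min at room temperature before adding 50 nM quenched THF abasic-site duplex. Cleavage dequenches TAMRA, followed at 525/598 nm over three reads one minute apart.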
POLB inh – DNA polymerase beta (human) inhibition; P06746; 340,000 tested, 1.3% active; Pol beta primer extension/strand displacement, fluorescence kinetic; Potency, µM (series often up to 114 µM), actives largely listed as inhibitors
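Curves were derived by four-parameter Hill fits of normalized qHTS data. The kinetic fluorescent primer-extension read was taken at 0 and 10 min after 50 nM substrate, following a 15 min room-temperature preincubation of 10 nM enzyme with compounds.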
GLS inhibitor – blocks human kidney-isoform glutaminase activity. AID 624170. 410,000 tested, 0.21% active. GLS enzymatic activity, qHTS titration. Potency, µM (top dose mostly 45.5 µM), most hits filed as inhibitors
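Glutamate formation by hKGA was monitored fluorometrically using coupled glutamate oxidase, HRP and Amplex Red. Substrate was added as 1 mM L-glutamine solution; incubation was 30 min at RT after an initial read.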
Pol iota inh – blocks human DNA polymerase iota activity. 390,000 tested, 1% active. Pol iota fluorescent replication assay, 10 min. AID 588590. Potency, µM (titrated, usually from 115 µM), hits mostly inhibitors
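Fluorescent replication assay read twice, at 0 min and 10 min after adding 50 nM (final) substrate. Enzyme (10 nM) and compounds were first incubated 15 min at room temperature; enzyme-free buffer wells were negative controls.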
POLH inh – blocks human DNA polymerase eta activity | AID 588591 | Q9Y253 | 390,000 tested, 1.2% active | recombinant Pol eta, fluorescent DNA replication assay | Potency, µM (doses to about 114 µM), hits mostly inhibitors
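Pol eta at 10 nM preincubated with compounds 15 min at room temperature; reaction started with fluorescent substrate (50 nM final) and read kinetically at 0 and 10 min.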
POLK inh – inhibitors of human DNA polymerase kappa. purified Pol kappa, fluorescent DNA synthesis assay, 10 min. Potency, µM (series often up to 107 µM), actives largely listed as inhibitors. 400,000 tested, 0.53% active. AID 588579
Target sequence (Q9UBT6 whole entry, looked up): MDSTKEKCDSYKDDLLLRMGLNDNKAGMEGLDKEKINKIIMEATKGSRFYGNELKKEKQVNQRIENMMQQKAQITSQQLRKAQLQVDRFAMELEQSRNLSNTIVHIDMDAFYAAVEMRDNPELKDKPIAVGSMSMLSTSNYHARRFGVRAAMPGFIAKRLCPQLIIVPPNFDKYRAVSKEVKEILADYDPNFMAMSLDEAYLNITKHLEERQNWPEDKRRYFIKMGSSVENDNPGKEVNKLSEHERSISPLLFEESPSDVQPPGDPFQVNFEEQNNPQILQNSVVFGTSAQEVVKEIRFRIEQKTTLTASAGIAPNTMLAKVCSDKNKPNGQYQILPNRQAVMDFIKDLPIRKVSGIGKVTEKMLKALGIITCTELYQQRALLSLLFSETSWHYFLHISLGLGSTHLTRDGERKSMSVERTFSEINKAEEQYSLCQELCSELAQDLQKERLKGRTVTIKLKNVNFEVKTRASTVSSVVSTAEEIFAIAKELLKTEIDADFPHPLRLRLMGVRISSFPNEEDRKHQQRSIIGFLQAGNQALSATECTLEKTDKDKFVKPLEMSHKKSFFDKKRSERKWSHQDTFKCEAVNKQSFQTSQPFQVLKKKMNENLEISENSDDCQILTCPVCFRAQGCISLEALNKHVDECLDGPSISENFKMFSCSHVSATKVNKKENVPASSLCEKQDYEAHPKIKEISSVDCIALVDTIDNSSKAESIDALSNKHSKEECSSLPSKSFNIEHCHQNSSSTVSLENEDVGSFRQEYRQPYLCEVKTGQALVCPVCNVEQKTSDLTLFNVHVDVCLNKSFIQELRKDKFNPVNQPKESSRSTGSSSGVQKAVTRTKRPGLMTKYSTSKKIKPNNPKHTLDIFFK
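10 nM Pol kappa preincubated 15 min at room temperature with compounds, then reaction started with substrate at 50 nM final. Fluorescence read kinetically at 0 and 10 min; buffer-only wells served as negative control.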
A number is an active result; n = inactive; u = inconclusive; x = no result shown. The list is not random: actives were taken first. Their share in the collection is about 2.4%. The call rests on the fitted dose curve; in most records, active means well fitted curve in the direction sought with a large enough effect; inconclusive means small, poorly fitted or top-dose-only effect, or another doubt; inactive means no such curve, though single readings can be large; an effect the other way counts as inactive or inconclusive.

SMILES | APE1 inh | POLB inh | GLS inhibitor | Pol iota inh | POLH inh | POLK inh
COc1ccccc1NC(=O)CSc1nc(-c2ccc(C(C)(C)C)cc2)c(C#N)c(=O)[nH]1 | x | 79µM | n | n | x | n
COc1cccc(NC(=O)Cn2nnc(C(=O)NCc3ccc4c(c3)OCO4)c2N)c1 | n | n | n | 50µM | n | n
CCCCc1ccc(-c2ccc(C)cc2O)nc1 | n | 28.2µM | n | n | n | n
Cc1ccc(/C(N)=N/OC(=O)c2cccs2)cc1 | n | n | n | n | n | n
Cc1cccc(C)c1NC(=O)CSCC(=O)c1ccc(O)c(O)c1 | u | n | n | 20µM | u | n
Cc1cc(-c2csc(NC(=O)c3ccc(=O)n(C)n3)n2)c(C)n1CC1CCCO1 (stereo unspecified) | n | n | n | 11.2µM | u | u
COc1cccc(-c2nnc(SCc3nc4ccccc4s3)n2C)c1 | u | n | n | n | n | n
COc1cc(C2Nc3cccc4cccc(c34)N2)cc(OC)c1O | n | 44.7µM | n | u | u | n
COc1cccc(-n2cnc3cccc(N)c32)c1 | n | n | n | n | n | n
CCS(=O)(=O)C1=NN2C(=N)/C(=C\c3ccc(OS(=O)(=O)c4ccccc4)c(OC)c3)C(=O)N=C2S1 | n | u | x | x | x | x
COc1ccc(Cl)cc1NC(=O)C1CCN(S(=O)(=O)c2ccc(F)cc2)CC1 | x | n | n | 89.1µM | n | n
Cc1ccc(NC(=O)CSc2nc(-c3ccc(C(C)(C)C)cc3)nc3cc(=O)[nH]n23)cc1C | x | u | n | n | n | n
Cc1ccccc1-c1nc(S(=O)(=O)c2ccc(Cl)cc2)c(NCCN2CCOCC2)o1 | n | n | n | n | n | n
Cc1ccc(NC(=O)Cn2c(=O)n(Cc3ccc(F)cc3)c(=O)c3cccnc32)cc1C | x | n | n | u | n | n
O=C(COc1cccnc1[N+](=O)[O-])c1ccc(Cl)s1 | u | 32µM | n | 11µM | 45µM | 79µM
COC(=O)c1c(NC(=O)/C=C/C(=O)O)sc(C)c1-c1ccc(C(C)C)cc1 | n | n | n | n | 79µM | n
COc1ccc(Nc2nc(N3CCCC3)nc3ccccc23)c(OC)c1 | u | 20µM | n | u | n | n
COC(=O)c1ccccc1NC(=O)CCS(=O)(=O)c1ccc(Br)s1 | n | n | n | n | n | n
CC(CNC(=O)c1sc2ncccc2c1-n1cccc1)c1ccccc1 (stereo unspecified) | x | n | n | n | n | n
O=S1(=O)Nc2c(cc(Cl)c3ccc(Cl)nc23)-c2ccccc21 | x | x | x | u | x | 79µM
COc1cc2c(Cc3ccccc3)cncc2cc1O | x | x | n | n | n | 89.1µM
Cc1nnc(NC(=O)CSc2nnc(-c3ccco3)n2C(C)C)s1 | n | n | n | n | n | n
CCCN(CCC)CC(O)COc1ccc([N+](=O)[O-])cc1 (stereo unspecified) | n | n | n | n | n | n
CC1(C)CC(=O)C(N=Nc2cc(C(F)(F)F)ccc2Cl)=C(O)C1 | n | n | n | n | n | n
COc1ccccc1/C=C1\SC(=S)N(NS(=O)(=O)c2ccc(C)cc2)C1=O | n | u | n | u | 89µM | n
SMILES | APE1 inh | POLB inh | GLS inhibitor | Pol iota inh | POLH inh | POLK inh
COc1cc(-c2nc3ccccn3c2/N=C/c2ccccc2)ccc1O | n | n | n | u | n | n
Nc1nc(N)c(N=Nc2ccc(C(=O)O)cc2)c(N)n1 | n | u | n | n | n | n
Cc1ccc(-c2nnn3c2nc(NCCc2ccc(S(N)(=O)=O)cc2)c2ccccc23)cc1 | n | 5.01µM | n | n | n | n
O=C(O)c1ccc(N=Nc2c(O)[nH]c3ccc(Br)cc23)cc1 | u | n | n | n | u | n
O=C(Nc1nnc(S(=O)(=O)N2CCOCC2)s1)c1ccc(Cl)cc1 | n | n | n | n | n | n
Cc1oc(C(C)(C)C)cc1C(=O)N1CCN(C(c2ccccc2)c2ccccc2)CC1 | n | n | n | n | n | n
Cc1ccc(C(=O)NCc2ccco2)cc1S(=O)(=O)N1CCOCC1 | n | n | n | n | n | n
CCn1c(SCC(=O)Nc2ccc3c(c2)c2ccccc2n3CC)nnc1-c1ccco1 | n | n | u | u | 25µM | 35µM
Cc1ccccc1NCC(=O)Nc1cc(S(=O)(=O)N2CCCCC2)ccc1C | n | x | n | n | n | n
CCCCC1=CC2=CC(=O)C(C)(OC(=O)c3cccs3)C(=O)C2=CO1 (stereo unspecified) | n | x | n | u | 22.4µM | u
CCc1nnc(NC(=O)c2ccc(Cl)c(S(=O)(=O)N3CCc4ccccc43)c2)s1 | n | 20µM | n | u | u | n
CCn1c(C)cc(/C=C2\NC(=O)N(CC(=O)Nc3cccc(C)c3)C2=O)c1C | n | n | n | n | n | n
Cc1ccc(-c2ccc(CCC(=O)O)n2-c2ccc(C)c(Cl)c2)cc1 | x | u | n | n | n | n
CCN1/C(=C/c2ccc3cc(C)cc(C)c3[n+]2CC)Sc2cc(C)ccc21 | n | 50µM | n | n | 79µM | n
Cc1ccc(C(=O)Oc2csc(=S)n2C(=O)c2ccc(C)cc2)cc1 | n | n | n | u | n | n
CCC(=O)Nc1ccc(S(=O)(=O)NCc2cccn2Cc2cccc(C)c2)cc1 | x | n | n | 89µM | n | n
CN1C(=O)c2ccc(C(=O)Nc3cccnc3)cc2C1=O | n | n | n | n | n | n
CC(C)(C)NC(=S)NNC(=O)c1ccncc1 | n | u | n | n | n | n
COc1ccc(C2=NOC3(CC(=O)N(c4ccc(F)cc4)C3=O)C2)c(OC)c1 (stereo unspecified) | n | n | n | n | n | u
O=C(CSc1nnc(-c2cccc(S(=O)(=O)N3CCCC3)c2)n1-c1ccccc1)Nc1cccc(C(=O)O)c1 | n | n | n | u | n | n
COc1cccc(/C=C/c2[nH]c(=O)[nH]c(=O)c2[N+](=O)[O-])c1O | n | n | n | 11.2µM | 50.1µM | n
Cc1cccc(-c2cc(NC(=O)c3ccccc3C)n(-c3ccccc3)n2)c1 | x | n | n | n | n | n
C#CCOCCOCCOCCNc1nc(N2CCN(C(=O)[C@H](CCC(=O)O)n3cc(C(N)CC(C)C)nn3)CC2)nc(N2CCN(C(=O)[C@H](CCC(=O)O)n3cc(C(N)CC(C)C)nn3)CC2)n1 (stereo partly specified) | n | n | n | n | n | n
CCOc1ccc2nc(NC(=O)CSc3nc(-c4ccccc4)c(C#N)c(=O)[nH]3)sc2c1 | n | n | n | u | 50.1µM | n
Nc1nc(=S)c2[nH]c(=S)[nH]c2[nH]1 | x | x | u | u | n | n
